High-throughput results (PubChem BioAssay)
Sampled rows, rich in hits. Any-hit rate of the full collection: about 2.3%.
Shn3 inh set2 – inhibitors of Schnurri-3 3'UTR reporter in osteoblasts; actives 0.52% (n = 360,000); inhibition, % at 12.5 µM; Clone20 osteoblast Shn3 3'UTR firefly luciferase, 24 h;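 active means mean inhibition of at least 75% with every replicate also reaching 75%; inconclusive means mean inhibition at least 75% but some replicate below; inactive means mean inhibition below 75%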;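 further: 0% = median of neutral control wells and 100% = pilot-screen positive control compound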
TAG inh – reduces triacylglycerol accumulation in H9c2 cells; Nile Red lipid (TAG) fluorescence; cells loaded with 200 µM oleic acid; inhibition, % at 12.5 µM; actives 0.66% (n = 230,000); AID 651582;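 active means pattern-corrected inhibition of lipid staining of at least 50% with the nuclear-stain viability signal not falling by more than 50%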;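 further: 0% = DMSO wells and 100% = triacsin C control wells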
aSyn 5UTR inh – MLPCN primary screen, SNCA 5' untranslated region; AID 1813; inhibition, % (tested at 7.5 µM); actives 0.82% (n = 300,000); alpha-synuclein 5'UTR reporter, inhibitor activity; in the data active means inhibition above about 60%; inconclusive means no clear call, values can overlap the other calls;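 further: H4 neuroglioblastoma cells stably carrying SNCA 5'UTR luciferase fusion; 0% = DMSO wells and 100% = positive control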
697 NFkB inh – inhibitors of the PMA/ionomycin-induced NF-kB reporter in 697 B cells. actives 0.33% (n = 330,000). 697 B-cell NF-kB luciferase reporter, 16 h. inhibition, % at 4 µM; in the data active means inhibition above about 35%
Jurkat NFkB inh – lowers PMA/ionomycin-induced NF-kB signal in Jurkat cells; PMA/ionomycin-induced NF-kB luciferase reporter, luminescence; inhibition, % at 4 µM; actives 0.53% (n = 330,000); AID 435003; in the data active means inhibition above about 50%
Gli-Sufu block – blocks Gli-Sufu signaling in a luciferase reporter. Sufu-KO-LIGHT fibroblasts, Gli luciferase reporter luminescence. AID 588413. inhibition, % at 5 µM. actives 0.74% (n = 340,000);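 active means inhibition above about 55%, limit read from the data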;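 further: 0% = DMSO-treated cells and 100% = wells with medium but no cells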
Jurkat NFkB conf – lowers PMA/ionomycin-induced NF-kB signal in Jurkat cells. shares compounds with Jurkat NFkB inh. Jurkat NF-kB luciferase, 16 h. inhibition, % at 4 µM. actives 27% (n = 2,700). AID 435020;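 active means inhibition reaching about 45% at 4 µM in either replicate, limit read from the data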;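 further: plate controls were PMA/ionomycin stimulated DMSO wells for no effect and unstimulated DMSO wells for full effect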
* = called active by the depositor; ? = inconclusive; . = not tested or not shown.

SMILES	Shn3 inh set2	TAG inh	aSyn 5UTR inh	697 NFkB inh	Jurkat NFkB inh	Gli-Sufu block	Jurkat NFkB conf
COC(=O)c1cccc(NC(=O)NC23CC4CC(CC(C4)C2)C3)c1	-35	3	-98	-14	-12	-25	.
CCOc1ccccc1N1CCN(C(=O)c2cc3ccccc3cc2OC)CC1	8	26	.	-46	57*	11	8
O=C(NC1CCS(=O)(=O)C1)C1CCCN(S(=O)(=O)c2ccc(Cl)cc2)C1 (stereo not drawn)	-8	.	-3	15	8	5	.
Cc1ccc(S(=O)(=O)N(C)C[C@@H]2OCc3ccccc3-c3c(n(C)c4ccccc34)C(=O)N([C@H](C)CO)C[C@@H]2C)cc1	32	45	.	.	.	.	.
Cc1ccc2nc(-c3cccc(SC4CCCCC4)c3)c(NC3CCCCC3)n2c1	37	27	.	-46	-5	21	.
Nc1nc(-c2ccco2)nn1S(=O)(=O)c1ccccc1	7	6	-4	25	-2	4	.
CCOc1ccc(C(=O)Nc2cc(C)on2)cc1	-20	.	-41	-82	-110	-81	.
O=C(NCc1ccccc1CN1CCCC1)C1CCN(C(=O)c2ccc(Cl)cc2)CC1	10	6	.	.	.	.	.
CC(C)NC(=O)C1CCN(S(=O)(=O)c2ccc(N3CCCC3=O)cc2)CC1	-5	.	-18	-6	79*	43	9
Cc1cc(C)cc(N/C(N)=N/c2nc(C)cc(C)n2)c1	3	.	-13	-14	51*	22	10
COc1ccc(/C=C2\CCC(C3CCCC3)C2=O)cc1 (stereo not drawn)	-20	.	-179	-94	-65	-14	.
O=C(O)CNC(=O)/C=C/c1c(Cl)cccc1Cl	4	-12	-19	8	7	3	.
CCn1nc(C)c(CNC(=O)CC2C(=O)NCCN2Cc2ccc(C)o2)c1C (stereo not drawn)	-6	2	10	12	4	4	.
O=C1CCCN1CCCNc1ncnc2c1[nH]c1ccc(Cl)cc12	11	.	-59	9	6	-2	.
CC(C)OC(=O)c1ccc(COC(=O)c2cnccn2)cc1	3	-4	10	25	9	-8	.
Oc1ccccc1N1CCN(C(=S)NCCc2ccccc2)CC1	-22	.	-35	0	-4	-5	.
O=C(N/N=C/c1ccc(O)cc1)c1cccc(C(F)(F)F)c1	-6	-9	8	-9	2	6	.
CCOC(=O)C1(C)CCCCCN1C(=O)c1ccc(C(=O)OC)cc1 (stereo not drawn)	-16	4	.	.	.	.	.
Cc1cccc(N2CCN(S(=O)(=O)c3cc(-c4cc(C)no4)ccc3C)CC2C)c1 (stereo not drawn)	44	.	11	-26	64*	15	32
O=C(N/N=C/c1ccccc1)c1ccc2c(c1)OCO2	-49	26	-42	-103	-83	-80	.
CC(C)(C)c1ccc(COC(=O)CN2C(=O)NC3(CCCC3)C2=O)cc1	-10	-1	-11	5	19	-5	.
Cc1c(C(=O)OCC2CCCO2)[nH]c2c1C(=O)CC(c1ccco1)C2 (stereo not drawn)	7	56*	-46	-12	55*	9	-3
Cc1cc(Cl)ccc1NC(=S)NCCc1ccc(Cl)cc1	11	.	-13	-1	0	28	.
CCn1c2ccccc2c2cc(NC(=O)CSc3nnc(-c4ccc(OC)c(OC)c4)n3N)ccc21	14	.	13	-10	-9	6	.
CCOC(=O)C1=NNC(C(=O)OCC)C1c1ccccc1 (stereo not drawn)	10	-10	.	.	.	-3	.
SMILES	Shn3 inh set2	TAG inh	aSyn 5UTR inh	697 NFkB inh	Jurkat NFkB inh	Gli-Sufu block	Jurkat NFkB conf
C/C(=N\NC(=O)c1cccc(Br)c1)c1ccccn1	?	50	108*	-95	92*	89*	1
COc1cc(-c2noc(C)c2/C=C/c2ccc(N)cc2)cc(OC)c1OC	3	28	104*	-149	58*	38	8
CCCc1nnc(NC(=O)COC(=O)c2cc(C)nc3ccccc23)s1	-34	.	-1	-3	-7	0	.
COCCNC(=O)c1c(N)n(-c2ccccc2)c2nc3ccccc3nc12	27	.	19	-21	-13	3	.
OC(CN1C2=NCCN2c2ccccc21)c1ccc2c(c1)OCO2 (stereo not drawn)	-8	6	22	-1	63*	2	12
COc1cccc(/C=N/Nc2ncnc3scc(-c4ccccc4)c23)c1O	85*	.	?	-20	73*	88*	57*
N#Cc1ccc(CSc2nnc(-c3cccnc3)n2-c2ccccc2)cc1	19	.	18	-5	-4	2	.
CC(C)Cn1c(=O)c(C(=O)Nc2cnccn2)c(O)c2ccccc21	9	.	-3	15	1	9	.
CCOC(=O)c1ccccc1NC(=O)COC(=O)CCNS(=O)(=O)c1ccc(C)c(C)c1	0	-6	10	2	14	-10	.
Cc1noc(C)c1COc1ccc(C(=O)NNC(=O)c2ccccc2)cc1	-8	12	-34	-33	63*	-8	30
Cc1cc(Br)cc2c1N(C)C(=O)C2(c1ccc(O)cc1)c1ccc(O)cc1	-1	-10	-4	10	13	3	.
Cc1ccc(C)c(NC(=O)c2cnc3n(c2=O)CCS3)c1	-35	6	-30	-27	-45	-43	.
C/C(=N\NC(=O)c1ccccc1Cl)c1ccccn1	92*	.	82*	-146	89*	64*	-17
Cc1ccc(-n2nc(C)c(NC(=O)CCl)c2C)cc1C	-56	.	-220	13	64*	13	21
CCOc1cc(CNc2ccc3c(c2)OCCO3)cc(Br)c1OC	51	34	95*	3	59*	0	15
Cc1noc(C)c1COc1ccc(C(=O)NNC(=O)c2ccccc2F)cc1	11	20	.	-50	56*	-15	45
CCOc1ccccc1N=Nc1c(C)[nH]n(-c2ccccc2)c1=O	-1	.	27	12	-8	10	.
Cc1ccc2nc(CSc3nc(C)cc(C)c3C#N)[nH]c2c1	-20	.	-70	-182	-179	-30	-56
Cc1c(C(C)(C)C)s/c(=N/S(=O)(=O)c2ccccc2)n1C	11	-36	5	2	-11	8	.
Cc1cccc(N2CCN(C(=O)c3cc(S(=O)(=O)N4CCOCC4)cn3C)CC2)c1C	6	3	-15	1	-5	-9	.
CCOc1ccccc1NC(=O)Cn1nnc(C(=O)NCc2ccco2)c1N	.	66*	85*	13	69*	26	56*
COc1cc(C(=O)Nc2ccc(NC(=O)c3ccccc3Cl)nc2)cc(OC)c1OC	4	.	-7	8	7	4	.
O=C(COc1ccc(/C=N/NC(=O)c2ccccc2Br)cc1)Nc1ccccc1	7	-4	-25	9	-20	6	.
O=C(NCc1ccco1)C1CC(c2ccc(Cl)c(Cl)c2)=NO1 (stereo not drawn)	-7	2	3	3	52*	-3	15
